# Assay outcomes as filed in PubChem.
# In the library only some 19% were active in any assay of this set; here they are far more common.
# HT1080NT lethal: kills 2HG-producing HT-1080-NT fibrosarcoma cells | HT-1080-NT fibrosarcoma viability, CellTiter-Glo ATP luminescence, 48 h | Potency, µM (titrated, usually from 46.1 µM), for inactives: at the highest dose activity, negative = less viability, most hits filed as cytotoxic | hit rate 1.6% among 360,000;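 further: NT is the 2HG producing partner of a matched IDH1 knockdown line; potency means the concentration at half of the fitted maximal effect; 0% = DMSO-treated cells and -100% = media-only wells without cells; nearly all actives have a fitted effect of over 55% in size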
#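 HT-1080-NT fibrosarcoma cells (2HG-overproducing), 750 cells/well in RPMI with 5% FBS, dosed after 2 h and incubated 48 h at 37C. CellTiter-Glo luminescence normalized to DMSO and no-cell wells; concentration-response curves fitted and classed.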
# DT40 TDP1 CPT: DT40-hTDP1 cell growth loss with CPT | chicken DT40 Tdp1-/-;hTDP1 cells + 20 nM CPT, ATP luminescence, 48 h | Potency, µM (top dose mostly 46.2 µM), for inactives: at the top dose activity change, negative = growth inhibition, usual class: inhibitors | hit rate 12% among 420,000 | AID 686979; further: potency means the concentration at half of the fitted maximal effect; nearly all actives have a fitted effect of over 55% in size
#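 Chicken DT40 Tdp1-/- cells complemented with human TDP1, 400 cells/well, exposed to compounds plus 20 nM camptothecin for at least 48 h at 37 C; viability read as ATP content by CellTiter-Glo luminescence.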
# IL1B secr inh: inhibitors of inflammasome signaling (IL-1 beta secretion). THP-1 LPS/ATP IL-1B secretion, AlphaLISA, 16 h; hits give low values. activity change, % at 57.5 µM. hit rate 4.7% among 360,000; in the data active means activity change below about -50%; inconclusive means mostly about -30% to -49%
#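 Secreted IL-1B measured by AlphaLISA bead assay after 16 h compound exposure of THP-1 cells; compounds (final up to 57.5 uM) added 1 h before LPS (250 ng/mL) and ATP (1.25 mM) stimulation; lower signal means less secretion.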
# TDP1 cell noCPT: qHTS for Inhibitors of human tyrosyl-DNA phosphodiesterase 1 (TDP1): qHTS in cells in absence of CPT; DT40 Tdp1-/- hTDP1 cells, no CPT, ATP luminescence, 48 h; Potency, µM (top dose mostly 46.2 µM), without a hit: top-dose activity change, negative = growth inhibition, actives largely listed as inhibitors; hit rate 15% among 420,000; AID 686978, 2013; further: potency means the concentration at half of the fitted maximal effect; nearly all actives have a fitted effect of over 55% in size
#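 Luminescent ATP content (CellTiter-Glo) served as the growth readout. Knockout chicken DT40 cells expressing human TDP1 were exposed to compounds without camptothecin for a minimum 48 hr at 37 °C.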
# HT1080 IDH1KD tx: HT-1080 IDH1 knockdown cell toxicity (counter line); Potency, µM (highest dose often 46.1 µM), for inactives: at the highest dose activity, negative = toxicity, hits mostly cytotoxic; hit rate 2% among 360,000; HT-1080 IDH1 knockdown viability, ATP luminescence, 48 h;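 further: potency means the concentration at half of the fitted maximal effect; 0% = DMSO wells and -100% = cell-free medium wells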
#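 Luminescent ATP read-out (CellTiter-Glo, 10 min at room temperature) after 48 h compound exposure at 37 °C gave viability of IDH1-knockdown HT-1080 cells. Activity was normalised to DMSO and cell-free wells, then fitted as concentration-response curves.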
# * = called active by the depositor; ? = inconclusive; nt = not tested or not shown; [ ] = dose if it differs, or a comment. Unless noted, the call rests on the fitted dose curve; in most records, active means well fitted curve in the direction sought with a large enough effect; inconclusive means small, poorly fitted or top-dose-only effect, or another doubt; inactive means no such curve, though single readings can be large; an effect the other way counts as inactive or inconclusive. Unless noted, on the % scale 0 is the no-effect control and ±100 the full control effect.
SMILES,HT1080NT lethal,DT40 TDP1 CPT,IL1B secr inh,TDP1 cell noCPT,HT1080 IDH1KD tx
O=C(NN1CCOCC1)c1cc(-c2ccc(Cl)c(Cl)c2)nc2ccccc12,-2%,?,-17,1.3µM*,1%
C=CCNC(=O)Nc1ccc(Br)cc1Cl,0%,-28%,-2,?,2%
O=C(O)C1=CC(O)[C@@H](O)C(O)C1 (some centres undefined),nt,0%,nt,-2%,nt
CC(=O)N1CCC2(CCN(Cc3ccccc3)CC2)CC1,nt,10%,nt,-3%,nt
C[C@@H]1[C@H]2[C@@H]3CC[C@@H](C3)[C@H]2CN[C@H]1c1cn(Cc2ccccc2)c2ccccc12,-4%,16µM*,-27,?,-5%
CC1=C(C(=O)Nc2ccccc2)C(c2ccccc2Cl)n2ncc(C(=O)Nc3cccc(C)c3)c2N1 (centres undefined),nt,?,nt,18µM*,nt
CCOc1ccccc1CNC(=O)C1CCN(C(=O)c2sccc2-n2cccc2)CC1,-3%,?,-9,?,-8%
Oc1ccc(-c2csc(-c3cccnc3)n2)cc1O,?,18µM*,-78*,23µM*,-22%
CC(C)(C)NC(=O)NC(=O)CN1c2cccc3cccc(c23)S1(=O)=O,-1%,-7%,54,-15%,-11%
COc1ccc(N(CC(=O)NCCc2ccc(C)cc2)S(=O)(=O)c2c(C)noc2C)cc1,-2%,21µM*,-11,?,0%
CCCc1cc(=O)oc2cc(OCC(=O)NCCN3CCOCC3)c(Cl)cc12,-3%,23µM*,15,16µM*,-1%
CC(=O)Oc1ccc(/C=C2/SC(=S)N(Cc3ccccc3)C2=O)cc1,23%,-7%,-11,-16%,20%
COc1ccc(C(O)c2nc(-c3ccc4ccccc4c3)cs2)cc1 (centres undefined),-28%,?,15,16µM*,-14%
CCCNC(=O)C1(C)CCN(C(=O)c2ccc(C)c(F)c2)C1 (centres undefined),?,-1%,-11,-2%,14%
Cc1cccn2c(Nc3ccccc3)c(-c3ccc(N4CCOCC4)cc3)nc12,nt,?,nt,5.8µM*,nt
CCO[C@H]1OC(C(N)=O)=C[C@@H](C)[C@@H]1CCCO,13%,-4%,0,9%,12%
Cc1noc(-c2ccccc2OCC(=O)Nc2cccc([N+](=O)[O-])c2)n1,nt,?,nt,-29%,nt
CCCCNC(=O)C1Cc2cc(S(=O)(=O)N3CCCCC3)ccc2N1C(C)=O (centres undefined),2%,-20%,2,0%,5%
CN(C)CC(C)(O)c1ccc2c(c1)CN(Cc1cccn1-c1cccnc1)CCO2 (centres undefined),nt,19%[9.04 µM],nt,-13%,nt
CCCC(=O)NCC(c1ccc2c(c1)OCO2)N1CCN(c2ccc(F)cc2)CC1 (centres undefined),nt,?,nt,21µM*,nt
CN(CCc1ccccc1)C(=O)c1ccc(NC(=O)Cc2ccc(NC(=O)C3CCCN(C(=O)C4CC4)C3)cc2)cc1 (centres undefined),-14%,-28%,-6,-27%,-2%
CC1=C(c2ccccc2)SC2=NCCN21,-8%,?,17,-6%,-7%
CCC1=C(CC2NCCc3ccccc32)CC2c3cc(OC)c(OC)cc3CCN2C1 (centres undefined),?,1.2µM*,-92*,1.6µM*,6.5µM*
O=C(CSC1=NCCS1)Nc1ccccc1F,17%,-25%,2,?,7%
OC(c1ccccc1)c1ncc(-c2ccccc2F)[nH]1 (centres undefined),-9%,2%,-2,-7%,-6%
SMILES,HT1080NT lethal,DT40 TDP1 CPT,IL1B secr inh,TDP1 cell noCPT,HT1080 IDH1KD tx
Cc1cc(Nc2cccc(C(F)(F)F)c2)ncn1,nt,-24%,nt,?,nt
CCC(=O)N(Cc1ccco1)Cc1cc2cccc(C)c2n2nnnc12,-2%,6%,-12,20%,-1%
CCOC(=O)N1CCC2(CC1)OC(=O)C(C)=C2C(=O)NCc1cccc(OC)c1,nt,-27%,nt,?,nt
COc1cc(NC(=O)Cn2nc(C(F)(F)F)c3c2CCCC3)cc(OC)c1OC,-9%,23µM*,-12,10µM*,-21%
CCNc1cc2c(cc1O)CCC1C2CCC2(C)C(O)CCC12 (centres undefined),-9%,7.3µM*,-101*,23µM*,-11%
COc1cc(C(=O)Nc2scc(-c3ccc(C)cc3)c2C(=O)O)cc(OC)c1OC,6%,-11%,-18,0%,-20%
COc1cccc(C(=O)NCC(c2ccc3c(c2)OCO3)N2CCN(c3ccc(F)cc3)CC2)c1 (centres undefined),-3%,15µM*,-24,10µM*,-15%
Cc1ccc(/C=C/c2onc(C)c2S(=O)(=O)N2CCC(C(=O)Nc3ccccc3C(F)(F)F)CC2)cc1,nt,-10%,nt,-2%,nt
Cn1c(/C(C#N)=C/C2CC=CCC2)nc2ccccc21 (centres undefined),?,?,-96*,?,?
Cc1ccc(-c2csc(NC(=O)CSc3nc4ccccc4c(=O)n3CCCN(C)C)n2)cc1,?,10µM*,-97*,15µM*,23µM*
Cn1cc(-c2cnc3c(NC=O)cc(-c4cccc(C(F)(F)F)c4)cn23)cn1,-44%,?,0,21µM*,?
CCCCCCCN1C2=NCCCN2c2ccccc21,-7%,2.6µM*,-72*,2.3µM*,?
Cc1ccc(CNC(=O)C2CCN(S(=O)(=O)c3ccc4c(c3)CCCN4C(=O)C3CCC3)CC2)cc1,nt,21µM*,nt,7.3µM*,nt
CCC(=O)N1c2ccccc2CC1C(=O)NCCN1CCN(c2cccc(C(F)(F)F)c2)CC1 (centres undefined),nt,16µM*,nt,29µM*,nt
C[C@H](O)[C@@H]1C(=O)N2CCc3c([nH]c4ccccc34)[C@@H]2C[C@@H]1N(C)Cc1ccc(Cl)cc1,0%,?,-25,29µM*,0%
CCCCCCCCN1C(=O)[C@H](CC(=O)N2CCSCC2)C[C@@]2(C(=O)OC)CC(C)(C)CC=C12,?,?,-20,16µM*,?
CCOc1ccc(CN2CCN(c3ncnc4sc5c(c34)CC(C)CC5)CC2)cc1 (centres undefined),nt,-20%,nt,?,nt
CSc1ccc(CCNC(=O)c2ccc(-c3nc(COc4ccc(C)cc4)c(C)o3)cc2)cc1,nt,-3%,nt,-6%,nt
C=CCc1c(C)nc2cc(-c3ccc(C)cc3)[nH]n2c1=O,-1%,?,10,?,1%
O=C(CN1C(=O)/C(=C/c2ccccc2F)Sc2ccccc21)N1CCN(c2ccccn2)CC1,-1%,?,0,-7%,11%
